PTHR1 agonist = PTHR1 (human) receptor agonism; HEK293 GP2 PTHR1 cells, GloSensor cAMP luminescence, 1 h; 0.075% of 410,000 active; Potency, µM (titrated, usually from 115 µM), actives largely listed as activators; note: nearly all actives have a fitted effect of over 55% in size
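HEK-293-derived GP2 cells expressing PTHR1 and a GloSensor cAMP reporter, 3,000/well, plated overnight, given luciferin plus IBMX (each 0.5 mM as added) for 1 h at 37 °C, then compound for 1 h at 37 °C. Luminescence was read after 15 min at room temperature.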
D3 ag = activates the human D3 dopamine receptor. P35462. D3R DiscoveRx beta-arrestin cells, luminescence, 90 min. max activation, %. 0.58% of 410,000 active. AID 652048; in the data active = max activation above about 30%
Target sequence (P35462 whole entry, looked up): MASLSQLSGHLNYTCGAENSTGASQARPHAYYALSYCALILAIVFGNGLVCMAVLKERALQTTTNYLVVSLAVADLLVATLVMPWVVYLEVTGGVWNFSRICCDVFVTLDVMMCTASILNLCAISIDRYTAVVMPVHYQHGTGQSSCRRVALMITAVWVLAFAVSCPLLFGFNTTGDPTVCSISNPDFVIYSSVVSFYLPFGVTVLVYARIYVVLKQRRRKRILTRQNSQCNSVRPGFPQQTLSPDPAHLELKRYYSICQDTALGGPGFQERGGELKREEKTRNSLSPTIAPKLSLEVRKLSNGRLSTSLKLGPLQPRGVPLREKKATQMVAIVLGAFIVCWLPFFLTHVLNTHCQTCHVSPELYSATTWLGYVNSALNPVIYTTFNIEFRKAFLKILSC
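Agonist mode: compounds and dopamine controls were applied to plated cells for 90 min at 37 degrees C after an overnight attachment at 1500 cells/well. Luminescent read-out followed 30 - 60 minutes at room temperature with DiscoveRx detection reagent.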
CBFb-RUNX1 inh = CBF-beta/RUNX1 interaction disruption; Q01196+Q13951; AlphaScreen CBFb-His/RUNX1-biotin binding, biochemical; 230,000 tested, under 10 active; Potency, µM (highest dose often 59.8 µM), hits mostly inhibitors; AID 1477
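Proteins preincubated together for 20 min at RT before compound addition; 15 min later, nickel and streptavidin beads were added and left 90 min prior to AlphaScreen measurement.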
DRD3 antagonist = antagonists of human D3 dopamine receptor; D3R cells, DiscoveRx beta-arrestin luminescence, antagonist mode; hits give low values; max response, negative = inhibition, %; 2.5% of 360,000 active; P35462; in the data active = max response below about -50%; inconclusive = no clear call, values can overlap the other calls
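Cells expressing the human receptor were seeded at 1500 cells/well, incubated overnight at 37 degrees C in 5% CO2, then exposed to library compounds with dopamine controls for 90 minutes at 37 degrees C before luminescent detection.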
a7 integrin act = activates integrin-mediated alleviation for muscular dystrophy | AID 624291 | Potency, µM (top dose mostly 38.3 µM), usual class: activators | alpha7betagal myoblasts, beta-gal FDG fluorescence, 48 h | 0.064% of 350,000 active; note: nearly all actives have a fitted effect of over 60% in size
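alpha7betagal+/- myoblasts (passage 13, 250/well) treated 48 h at 37C with compounds at 1:260 dilution of DMSO stock. Lysed, then beta-galactosidase activity read as FDG fluorescence (ex 480/em 540) after 30 min, with pre-read for autofluorescence.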
MBNL1 CUG block = blocks human MBNL1 binding to CUG repeat RNA | AID 2675 | 0.036% of 280,000 active | Q9NR56 | Potency, µM (top dose mostly 57.5 µM), most hits filed as inhibitors | TR-FRET MBNL1-His/biotin-(CUG)12 binding, 665/545 ratio; active = well fitted inhibition curve with a large enough effect in the signal ratio, with a control signal flat, not every such curve was filed as active; inconclusive = small, poorly fitted or top-dose-only effect, or effect the other way, or a change in a side signal; inactive = no such curve, though single readings can be large or run the other way; the % refers to the signal ratio
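TR-FRET between His-tagged MBNL1 and biotin-(CUG)12 RNA, detected with Tb anti-His antibody (0.055 ng/ul) and streptavidin-XL665 (5 nM), 60 min at room temperature. Compounds titrated 92 nM to 58 uM; 665/545 nm ratio normalized to buffer and complex controls.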
A number is an active result; – = inactive; ? = inconclusive; · = no result given; [ ] = another dose, or the depositor's remark. An excerpt weighted towards active compounds, which were near 2.8% of everything screened. Unless noted, calls come from the whole dose curve; as a rule, active = well fitted curve in the direction sought with a large enough effect; inconclusive = small, poorly fitted or top-dose-only effect, or another doubt; inactive = no such curve, though single readings can be large; an effect the other way counts as inactive or inconclusive.

SMILES	PTHR1 agonist	D3 ag	CBFb-RUNX1 inh	DRD3 antagonist	a7 integrin act	MBNL1 CUG block
CCCCCCCCCCCCCCCCC(C(=O)O)C(O)(CC(=O)O)C(=O)O (stereo not drawn)	·	39.5	·	·	·	·
CCOc1ccc(OCC)c(NC(=O)c2csc3c2CCCC3)c1	–	–	·	·	·	·
CSc1cccc(CN2CCN(CCC(C)C)C(CCO)C2)c1 (stereo not drawn)	–	–	–	-51	–	–
Clc1ccc(CN2CCN(c3ncccn3)CC2)cc1	–	36.2	·	–	–	–
COc1ccc(OC)c(CNC(=O)c2cnc3c(C)cccn3c2=O)c1	–	–	·	·	·	·
CC(=O)Nc1cc2c(nc1C)nc(C)n2Cc1ccc(Br)cc1	–	–	–	-68	–	–
Cc1ccc(NS(=O)(=O)c2c(C)[nH]c(C)c2C(=O)N2CCCCC2)c(Br)c1	–	–	·	–	–	–
COC(=O)c1ccccc1NC(=S)N(Cc1ccc2c(c1)OCO2)Cc1cc2ccc(C)cc2[nH]c1=O	–	–	–	–	–	–
CN(C)C(CNC(=O)c1ccc(Cl)c(S(=O)(=O)N2CCCCCC2)c1)c1ccccc1 (stereo not drawn)	–	–	·	-81	–	·
Cc1ccc(SCc2cn3c(C)csc3n2)cc1	?	–	–	-52.9	–	–
COC(=O)c1[nH]c2ccccc2c1NC(=O)CN1CCC(C(N)=O)(N2CCCCC2)CC1	–	–	–	-54	–	–
CC(C)(C(=O)O)c1ccc([C@H](O)CCCN2CCC(C(O)(c3ccccc3)c3ccccc3)CC2)cc1	–	·	·	·	·	–
CC(C)CCC[C@@H](C)[C@H]1CC(=O)C2=C3CC[C@H]4C[C@@H](O)CC[C@]4(C)[C@H]3CC[C@@]21C	·	–	·	·	·	·
COc1ccccc1CNC(=O)c1cccc(S(=O)(=O)N2CCN(c3ccc(F)cc3)CC2)c1	–	–	·	–	–	·
CC(CCc1ccc(O)cc1)NCC(O)c1ccc(O)cc1 (stereo not drawn)	·	59	·	·	·	·
Cc1nn(-c2ccccc2)c2nc(-c3ccco3)cc(C(=O)O)c12	–	–	–	-52	–	–
CC(=O)c1ccc(N2C(=O)CC(N3CCN(S(=O)(=O)c4cc(C)ccc4C)CC3)C2=O)cc1 (stereo not drawn)	–	–	·	–	–	·
CC(C)(C)N/C=C(\C#N)S(=O)(=O)c1ccc(Br)cc1	–	–	–	–	11.2µM	·
CC1(C2CC2)NC(=O)N(CC(=O)NCC(=O)Nc2ccc(F)c(F)c2F)C1=O (stereo not drawn)	–	–	·	–	–	·
Nc1nnc(/C=C/c2ccccc2)s1	–	–	–	–	–	?
CC1=C(C(=O)Nc2ccccc2)C(c2ccccc2)N2C(=O)CSC2=N1 (stereo not drawn)	–	–	–	–	–	–
CC(NC(=O)C12CC3CC(CC(C3)C1)C2)c1ccc2c(c1)OCCO2 (stereo not drawn)	–	32	–	–	–	–
CCCCOc1ccc(C(=O)CCN2CCCCC2)cc1	–	–	–	-56.0	·	–
O=C(Cc1ccccc1)Nc1cccc([N+](=O)[O-])c1	–	–	–	–	–	?
C=CCSc1nnc(NC(=O)COc2ccc3ccccc3c2)s1	–	–	–	-65.9	–	–
SMILES	PTHR1 agonist	D3 ag	CBFb-RUNX1 inh	DRD3 antagonist	a7 integrin act	MBNL1 CUG block
Cc1cc(C)c(S(=O)(=O)c2ccc(Cl)cc2)c(Cl)n1	–	–	?	–	–	–
OCCn1c(-c2ccc3c(c2)OCO3)csc1=Nc1ccccc1	–	–	–	-70	–	–
Cc1cc(C)c2c(N)c3cccc(C)c3nc2n1	–	–	?	–	–	?
C=CCN(C(=O)c1csnn1)C(C(=O)NCc1ccc(F)cc1)c1cccs1 (stereo not drawn)	–	–	·	–	–	–
O=C1Cc2ccccc2Sc2ccccc21	–	–	–	–	–	–
CC(=O)Nc1nnc(CSCc2ccc(F)cc2)s1	–	–	–	-51	–	–
CCN(CC)S(=O)(=O)c1ccc(C(=O)Nc2nnc(CSC)o2)cc1	–	–	–	–	–	–
CN(C(=O)c1ccccc1C(=O)OCC(=O)Nc1ccccc1)c1ccccc1	–	–	·	–	–	·
CN(C)CCNc1nc2c(c(=O)[nH]c(=O)n2C)n1CCCc1ccccc1	–	–	–	-76.1	–	–
COc1ccc(OCC(O)CN2CCN(Cc3ccc4c(c3)OCO4)CC2)cc1 (stereo not drawn)	–	–	–	–	–	·
CCOC(=O)N1CCN(CC(=O)Nc2c(C(=O)OC)[nH]c3ccccc23)CC1	–	–	–	–	–	–
OCCn1c(-c2ccc(F)cc2)csc1=Nc1ccccc1	–	–	–	–	–	–
CCOc1ccc(C(=O)Nc2ccc(S(=O)(=O)N3C[C@@H]4C[C@@H](C3)c3cccc(=O)n3C4)cc2)cc1	–	–	·	–	·	·
Cc1nnc(Sc2cc(NCCO)c([N+](=O)[O-])c3nonc23)s1	–	–	–	-60	–	·
CCCCNC(=O)NC(C(=O)OC)C12CC3CC(CC(C3)C1)C2 (stereo not drawn)	–	–	–	-57	–	–
COc1cccc(/C=N/Nc2nc(Nc3ccccc3)nc(-n3nc(C)cc3C)n2)c1O	–	–	?	-140.6	–	–
CC(C)(C)c1nnc(N/N=C/c2ccccc2O)n(N)c1=O	–	33	·	–	–	–

Screens (PubChem BioAssay)
